The structures appear in SMILES notation. Several values for one entry are separate records, joined by “and”; a condition that tells them apart may be missing. Equal values may be shown once. Records with an inconclusive call do not appear. Where a call stands in place of a potency, no number is given. Activity calls are given as the source filed them. The call rests on the fitted dose curve; in most records, active means well fitted curve in the direction sought with a large enough effect; inconclusive means small, poorly fitted or top-dose-only effect, or another doubt; inactive means no such curve, though single readings can be large; an effect the other way counts as inactive or inconclusive.
Potency means the concentration at half of the fitted maximal effect.

The first experiment can be described thus: qHTS of pediatric cancer cell lines to identify multiple opportunities for drug repurposing: Primary screen for Rh41 cells (AID 1347108). Further: nearly all actives have a fitted effect of over 70% in size. The settings on record: Rh41 rhabdomyosarcoma viability, CellTiter-Glo luminescence, 48 h; series mostly up to 46 µM. The essentials: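 Quantitative HTS format: each compound titrated (MIPE 11 points from 0.78 nM, NPC 8 points from 0.59 nM) onto cells plated 5 hours earlier. After 48 h at 37 degrees C, CellTiter-Glo luminescence was recorded.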
On the technique in general: qHTS replaces the single test concentration by a dilution series.
In the case of `CCC(=O)O[C@]1(C(=O)SCF)[C@H](C)C[C@H]2[C@@H]3C[C@H](F)C4=CC(=O)C=C[C@]4(C)[C@@]3(F)[C@@H](O)C[C@@]21C`, the Potency result was “inactive”. For `NC(=O)c1cccnc1`, the Potency entry was “inactive”. Same read-out and setting: the result for `CCCc1nc(C)c2c(=O)[nH]c(-c3cc(S(=O)(=O)N4CCN(CC)CC4)ccc3OCC)nn12` reads 14.8 µM (active); that for `Cc1c(-c2ccc(O)cc2)n(Cc2ccc(OCCN3CCCCCC3)cc2)c2ccc(O)cc12`, “inactive”; that for `CCCCc1oc2ccc(NS(C)(=O)=O)cc2c1C(=O)c1ccc(OCCCN(CCCC)CCCC)cc1`, 23.5 µM (active). Same read-out and setting: the result for `CN(C)c1ccc(C(=C2C=CC(=[N+](C)C)C=C2)c2ccc(N(C)C)cc2)cc1` reads 6.68 µM (active) and 1.66 µM (active). The same measure, in the same setting: the result for `Oc1c(Cl)cc(Cl)c2cccnc12` reads 23.5 µM (active); that for `O=S(=O)(c1cccc2cnccc12)N1CCCNCC1`, “inactive”. For `Cc1ccc(S(=O)(=O)N[C@@H](Cc2ccccc2)C(=O)CCl)cc1`, the Potency was 18.7 µM (active). With `C[C@@H](NCCCc1cccc(C(F)(F)F)c1)c1cccc2ccccc12`, the Potency result was “inactive”.

As for `CCOC(=O)c1ccc(C#Cc2ccc3c(c2)C(C)(C)CCS3)nc1`, the Potency entry is “inactive”. Same read-out and setting: the result for `S=P(N1CC1)(N1CC1)N1CC1` reads “inactive”; that for `CC(C)(C)NC(=O)[C@H]1CC[C@H]2[C@@H]3CC[C@H]4NC(=O)C=C[C@]4(C)[C@H]3CC[C@]12C`, “inactive”; that for `CN(Cc1cc(Br)cc(Br)c1N)C1CCCCC1`, “inactive”. Still for that read-out and setting: the result for `Cc1cccc(N(C)C(=S)Oc2ccc3ccccc3c2)c1` reads “inactive”.

The next experiment is described as follows: qHTS of pediatric cancer cell lines to identify multiple opportunities for drug repurposing: Confirmatory screen for NB1643 cells (AID 1347109). Further: nearly all actives have a fitted effect of over 45% in size. Conditions: NB1643 neuroblastoma cell viability; series mostly up to 45.9 µM. Summed up: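 Cells (500-1,000/well) in growth media were settled 5 h at 37 degrees C, then given compounds for 48 h. Viability was read as CellTiter-Glo luminescence. Primary runs used MIPE at 11 points (0.78 nM-46 µM) and NPC at 8 points (0.59 nM-46 µM); follow-ups used 11 points.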
For `COc1cc2nc(N3CCCN(C)CC3)nc(NC3CCN(Cc4ccccc4)CC3)c2cc1OC`, the Potency is 20.8 µM (active). On the same count and under the same terms, the result for `CCC(=O)O[C@]1(C(=O)SCF)[C@H](C)C[C@H]2[C@@H]3C[C@H](F)C4=CC(=O)C=C[C@]4(C)[C@@]3(F)[C@@H](O)C[C@@]21C` reads “inactive”; that for `COC(=O)Nc1nc2ccc(S(=O)c3ccccc3)cc2[nH]1` (stereo not drawn), 1.85 µM (active); that for `CNCC[C@H](Oc1cccc2ccccc12)c1cccs1`, “inactive”.

Turning to `CN(C)c1ccc(C(=C2C=CC(=[N+](C)C)C=C2)c2ccc(N(C)C)cc2)cc1`, the Potency is 1.17 µM (active). On the same count and under the same terms, the result for `COc1ccc(C(=O)CC(=O)c2ccc(C(C)(C)C)cc2)cc1` reads “inactive”; that for `Oc1c(Cl)cc(Cl)c2cccnc12`, 18.5 µM (active); that for `COc1cc2c(Nc3ccc(Br)cc3F)ncnc2cc1OCC1CCN(C)CC1`, “inactive”. Same read-out and setting: the result for `CNS(=O)(=O)CCc1ccc2[nH]cc(C3CCN(C)CC3)c2c1` reads “inactive”; that for `CCOC(=O)c1ccc(C#Cc2ccc3c(c2)C(C)(C)CCS3)nc1`, “inactive”; that for `Nc1nc(F)nc2c1ncn2[C@@H]1O[C@H](CO)[C@@H](O)[C@@H]1O`, 0.465 µM (active). On the same count and under the same terms, the result for `CCOC(=O)[C@H](CCc1ccccc1)N[C@H]1CS[C@H](c2cccs2)CN(CC(=O)O)C1=O` reads “inactive”; that for `Cc1cccc(N(C)C(=S)Oc2ccc3ccccc3c2)c1`, “inactive”.

Values taken from PubChem BioAssay (NCATS).
